Laboratory results as given in PubChem BioAssay (NCATS).
Inconclusive results are not listed. Activity calls are given as the source filed them. The call rests on the fitted dose curve; in most records, active means well fitted cell-killing curve with a large enough effect; inconclusive means small, poorly fitted or top-dose-only effect, or effect the other way; inactive means flat fitted curve, though single readings scatter.

Assays:
Experiment in all cases: Primary qHTS to identify gynecologic anti-cancer compounds using libraries of approved drugs and bioactive compounds (AID 1345084); further: nearly all actives have a fitted effect of over 55% in size
C33A = conditions: Gynecologic cancer cell panel viability, ATPlite luminescence, 48 h; series mostly up to 57.5 µM
Summary of the method: (§1)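 Measured: luminescence after ATPlite addition (15 min, RT). Exposure: 48 h, 37 C, 5% CO2.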

CAOV3 = conditions: Gynecologic cancer cell panel viability, ATPlite luminescence, 48 h; series mostly up to 57.5 µM
Summary of the method: as §1

CASKI = conditions: Gynecologic cancer cell panel viability, ATPlite luminescence, 48 h; series mostly up to 57.5 µM
Summary of the method: as §1

Es-2 = conditions: Gynecologic cancer cell panel viability, ATPlite luminescence, 48 h; series mostly up to 57.5 µM
Summary of the method: as §1

HeLa = conditions: Gynecologic cancer cell panel viability, ATPlite luminescence, 48 h; series mostly up to 57.5 µM
Summary of the method: as §1

Hek293T = conditions: Gynecologic cancer cell panel viability, ATPlite luminescence, 48 h, control line for the selectivity index; series mostly up to 57.5 µM
Summary of the method: as §1

JEG-3 = conditions: Gynecologic cancer cell panel viability, ATPlite luminescence, 48 h; series mostly up to 57.5 µM
Summary of the method: as §1

OV90 = conditions: Gynecologic cancer cell panel viability, ATPlite luminescence, 48 h; series mostly up to 57.5 µM
Summary of the method: as §1

PA-1 = conditions: Gynecologic cancer cell panel viability, ATPlite luminescence, 48 h; series mostly up to 57.5 µM
Summary of the method: as §1

Tov-21-G = conditions: Gynecologic cancer cell panel viability, ATPlite luminescence, 48 h; series mostly up to 57.5 µM
Summary of the method: as §1

Tov112D = conditions: Gynecologic cancer cell panel viability, ATPlite luminescence, 48 h; series mostly up to 57.5 µM
Summary of the method: as §1

SKOV3 = conditions: Gynecologic cancer cell panel viability, ATPlite luminescence, 48 h; series mostly up to 57.5 µM
Summary of the method: as §1
On the % scale 0 is the no-effect control and ±100 the full control effect.

NC(=O)C(O[C@@H]1O[C@H](CO[C@@H]2O[C@H](CO)[C@@H](O)[C@H](O)[C@H]2O)[C@@H](O)[C@H](O)[C@H]1O)c1ccccc1 (some centres undefined)
inactive: Potency (C33A) | Potency (CAOV3) | outcome (CASKI) | Potency (Es-2) | Potency (HeLa) | Potency (Hek293T) | Potency (JEG-3) | Potency (OV90) | Potency (PA-1) | Potency (Tov-21-G) | Potency (Tov112D)

CC1=C2C[C@@]3(C)C(CCC[C@@H]3C)C(O)C2(O)OC1=O (some centres undefined)
inactive: Potency (C33A) | Potency (CAOV3) | outcome (CASKI) | Potency (Es-2) | Potency (HeLa) | Potency (Hek293T) | Potency (JEG-3) | Potency (OV90) | Potency (PA-1) | Potency (Tov-21-G) | Potency (Tov112D)

O=C(O)c1ccncc1Nc1nn(CCN2CCC(F)(F)CC2)c2ccc(F)cc12
inactive: Potency (C33A) | Potency (CAOV3) | outcome (CASKI) | Potency (Es-2) | Potency (HeLa) | Potency (Hek293T) | Potency (JEG-3) | Potency (OV90) | Potency (PA-1) | Potency (Tov-21-G) | Potency (Tov112D)

COC1OC(=O)C2=C1C1(C)CCCC(C)(C)C1CC2O (centres undefined)
inactive: Potency (C33A) | Potency (CAOV3) | outcome (CASKI) | Potency (Es-2) | Potency (HeLa) | Potency (Hek293T) | Potency (JEG-3) | Potency (OV90) | Potency (PA-1) | Potency (Tov-21-G) | Potency (Tov112D)

C=C[C@@](C)(CCC=C(C)C)O[C@@H]1O[C@H](CO[C@@H]2OC[C@H](O)[C@H](O)[C@H]2O)[C@@H](O)[C@H](O)[C@H]1O
inactive: Potency (C33A) | Potency (CAOV3) | outcome (CASKI) | Potency (Es-2) | Potency (HeLa) | Potency (Hek293T) | Potency (JEG-3) | Potency (OV90) | Potency (PA-1) | Potency (Tov-21-G) | Potency (Tov112D)

CC1OC(O[C@@H]2[C@H](O)[C@@H](OC3OC(CO)C(O)C(O)C3O)[C@H](OC(=O)[C@]34CCC(C)(C)C[C@H]3C3=CCC5[C@@]6(C)CC[C@H](O[C@@H]7O[C@H](C(=O)O)[C@@H](O)[C@H](O[C@@H]8OC[C@@H](O)[C@H](O)[C@H]8O)[C@H]7O[C@@H]7O[C@H](CO)[C@H](O)[C@H](O)[C@H]7O)[C@@](C)(C=O)C6CC[C@@]5(C)[C@]3(C)C[C@H]4O)O[C@@H]2C)C(O)C(O)C1OC1OCC(O)C(O)C1O (some centres undefined)
inactive: activity change, negative = cytotoxicity (C33A) 2.44% [at 6.55 µM] | activity change, negative = cytotoxicity (CAOV3) 8.46% [at 6.55 µM] | activity change, negative = cytotoxicity (CASKI) 4.43% [at 6.55 µM] | activity change, negative = cytotoxicity (Es-2) -4.12% [at 6.55 µM] | activity change, negative = cytotoxicity (HeLa) 23.9% [at 6.55 µM] | activity change, negative = cytotoxicity (Hek293T) 0.666% [at 6.55 µM] | activity change, negative = cytotoxicity (JEG-3) 2.9% [at 6.55 µM] | activity change, negative = cytotoxicity (OV90) -6.72% [at 6.55 µM] | activity change, negative = cytotoxicity (PA-1) 8.3% [at 6.55 µM] | activity change, negative = cytotoxicity (Tov-21-G) -1.56% [at 6.55 µM] | activity change, negative = cytotoxicity (Tov112D) 1.65% [at 6.55 µM]

C[C@@H]1CCC2C(C)(C)[C@H](O)[C@H](O)C[C@]2(C)[C@@]12Cc1c(O)cc3c(c1O2)CN(CCCC(=O)O)C3=O (some centres undefined)
inactive: Potency (C33A) | Potency (CAOV3) | outcome (CASKI) | Potency (Es-2) | Potency (HeLa) | Potency (Hek293T) | Potency (JEG-3) | Potency (OV90) | Potency (PA-1) | Potency (Tov-21-G) | Potency (Tov112D)

C=C1C2(C)CC3C4(C)C=CC(=O)OC(C)(C)C4CCC3(C)C1(C(=O)OC)C(=O)C(C)(O)C2=O (centres undefined)
inactive: Potency (C33A) | Potency (CAOV3) | outcome (CASKI) | Potency (Es-2) | Potency (HeLa) | Potency (Hek293T) | Potency (JEG-3) | Potency (OV90) | Potency (PA-1) | Potency (Tov-21-G) | Potency (Tov112D)

C[C@@H]1O[C@@H](O[C@@H]2\C=C/C=C\C=C/C=C\C[C@H](C)OC(=O)/C=C\[C@H]3O[C@@H]3C[C@H](O)C[C@]3(O)C[C@@H](O)[C@@H](C(=O)O)[C@H](C2)O3)[C@H](O)[C@H](N)[C@@H]1O
inactive: Potency (C33A) | Potency (CAOV3) | outcome (CASKI) | Potency (Es-2) | Potency (HeLa) | Potency (Hek293T) | Potency (JEG-3) | Potency (OV90) | Potency (PA-1) | Potency (Tov-21-G) | Potency (Tov112D)

CC1(C)CC[C@]2(C(=O)O[C@@H]3O[C@H](CO[C@@H]4O[C@H](CO[C@@H]5O[C@H](CO)[C@H](O)[C@H](O)[C@H]5O)[C@@H](O)[C@H](O)[C@H]4O)[C@@H](O)[C@H](O[C@@H]4O[C@H](CO)[C@@H](O)[C@H](O)[C@H]4O)[C@H]3O)[C@H](O)C[C@]3(C)C(=CCC4[C@@]5(C)CC[C@H](O[C@@H]6OC[C@@H](O)[C@H](O)[C@H]6O)[C@@](C)(C(=O)O)C5CC[C@]43C)[C@@H]2C1 (some centres undefined)
inactive: activity change, negative = cytotoxicity (C33A) 12.5% [at 6.55 µM] | activity change, negative = cytotoxicity (CAOV3) 1.69% [at 6.55 µM] | activity change, negative = cytotoxicity (CASKI) -1.12% [at 6.55 µM] | activity change, negative = cytotoxicity (Es-2) -9.51% [at 6.55 µM] | activity change, negative = cytotoxicity (HeLa) 2.81% [at 6.55 µM] | activity change, negative = cytotoxicity (Hek293T) -1.44% [at 6.55 µM] | activity change, negative = cytotoxicity (JEG-3) -1.76% [at 6.55 µM] | activity change, negative = cytotoxicity (OV90) 12% [at 6.55 µM] | activity change, negative = cytotoxicity (PA-1) 14% [at 6.55 µM] | activity change, negative = cytotoxicity (Tov-21-G) 9.11% [at 6.55 µM] | activity change, negative = cytotoxicity (Tov112D) 3.01% [at 6.55 µM]

CN(C)CC(c1ccc(O)cc1)C1(O)CCCCC1 (centres undefined)
inactive: Potency (C33A) | Potency (CAOV3) | outcome (CASKI) | Potency (Es-2) | Potency (HeLa) | Potency (Hek293T) | Potency (JEG-3) | Potency (OV90) | Potency (PA-1) | Potency (SKOV3) | Potency (Tov112D)

CC(C)c1ccc2c(c1)C(O)CC1C(C)(CO)CCCC21C (centres undefined)
inactive: Potency (C33A) | Potency (CAOV3) | outcome (CASKI) | Potency (Es-2) | Potency (HeLa) | Potency (Hek293T) | Potency (JEG-3) | Potency (OV90) | Potency (PA-1) | Potency (Tov-21-G) | Potency (Tov112D)

CC1(C)CC(NC(=O)C(=O)Nc2ccc(Cl)cc2)CC(C)(C)N1
inactive: Potency (C33A) | Potency (CAOV3) | outcome (CASKI) | Potency (Es-2) | Potency (HeLa) | Potency (Hek293T) | Potency (JEG-3) | Potency (OV90) | Potency (PA-1) | Potency (Tov-21-G) | Potency (Tov112D)

COC(=O)c1cc(OC)cc(OC)c1C(=O)c1c(OC)cc2c(c1O)C1CCC(O)C(C)(O2)O1 (centres undefined)
inactive: Potency (C33A) | Potency (CAOV3) | outcome (CASKI) | Potency (Es-2) | Potency (HeLa) | Potency (Hek293T) | Potency (JEG-3) | Potency (OV90) | Potency (PA-1) | Potency (Tov-21-G) | Potency (Tov112D)
